# NCOA2 inhibitor: human SRC2 (NCOA2) inhibition; AID 651957; hit rate 0.17% among 370,000; HEK293 GAL4-SRC2 luciferase reporter, luminescence; Q15596; inhibition, % at 9 µM;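 active = inhibition above the mean inhibition of all tested compounds plus 3 SD, set per campaign, cut at about 52% in these data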;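 also: 0% = DMSO treated cells and 100% = cells given Gossypol at 36 µM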
# LRH-1 inv ag: inverse agonists of human LRH-1 (NR5A2); O00482; inhibition, % at 3.6 µM; HEK293T StAR-luciferase reporter, LRH-1 transfected, 24 h; AID 602396; hit rate 0.13% among 360,000;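 active = inhibition above the mean inhibition of all tested compounds plus 3 SD, cut at about 73% in these data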;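 also: 0% = DMSO wells and 100% = reporter-only cells lacking LRH-1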
# Target sequence (O00482 whole entry, looked up): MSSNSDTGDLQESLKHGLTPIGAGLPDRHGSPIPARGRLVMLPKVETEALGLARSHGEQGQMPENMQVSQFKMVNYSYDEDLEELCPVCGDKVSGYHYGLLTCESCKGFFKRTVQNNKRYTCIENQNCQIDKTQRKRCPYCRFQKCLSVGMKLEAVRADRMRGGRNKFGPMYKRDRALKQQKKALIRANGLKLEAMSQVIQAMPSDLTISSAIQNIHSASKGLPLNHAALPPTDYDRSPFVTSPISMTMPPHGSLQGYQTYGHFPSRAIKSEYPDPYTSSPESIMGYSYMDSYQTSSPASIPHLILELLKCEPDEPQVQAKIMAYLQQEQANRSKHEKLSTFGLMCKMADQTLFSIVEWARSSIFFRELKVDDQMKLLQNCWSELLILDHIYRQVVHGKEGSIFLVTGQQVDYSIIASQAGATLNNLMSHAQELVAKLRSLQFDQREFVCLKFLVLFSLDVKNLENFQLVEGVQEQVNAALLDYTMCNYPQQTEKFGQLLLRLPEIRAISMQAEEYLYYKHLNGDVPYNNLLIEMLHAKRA
# NR2F2 inh: NR2F2 (human) inhibition, primary screen; hit rate 0.7% among 370,000; AID 686940; HEK293T NGFI-A luciferase reporter, luminescence; inhibition, % at 8.6 µM;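 active = inhibition above a per-plate cutoff, mean inhibition of test wells between control levels plus 3 SD, cut at about 38% in these data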;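 also: cells cotransfected with COUP-TFII expression vector driving the NGFI-A reporter; 0% = median of COUP-TF2 test wells and 100% = reporter-only cells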
# NCOA3 inh: human NCOA3 inhibition. AID 588352. hit rate 0.17% among 360,000. HEK293 GAL4-SRC3 luciferase reporter, luminescence. Q9Y6Q9. inhibition, % at 3.6 µM;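 active = inhibition above a per-campaign cutoff, the mean of all compounds plus 3 SD, cut at about 60% in these data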;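 also: 0% = DMSO-treated cells and 100% = gossypol-treated cells at 36 µM; higher means less SRC3-driven luciferase light from the GAL4 reporter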
# SRC1 inh: human NCOA1 inhibition | HEK293 GAL4-SRC1 luciferase reporter, luminescence | Q15788 | inhibition, % at 3.6 µM | hit rate 0.12% among 360,000;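 active = inhibition above the campaign mean plus 3 SD, with each screening campaign given its own cutoff, cut at about 60% in these data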;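 also: 0% = DMSO treated cells and 100% = gossypol at 36 µM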
# VP16 Luc counter: counter-screen for COUP-TFII antagonists: inhibitors of VP16. shares compounds with NR2F2 inh. HEK293 Gal4-VP16 luciferase reporter, luminescence. inhibition, % at 8.5 µM. hit rate 25% among 2,500; in the data active = inhibition above about 13%
# NR2F2 inh conf: COUP-TFII (NR2F2) inhibition, confirmation assay; hit rate 45% among 2,500; HEK293 NGFI-A luciferase reporter, luminescence; inhibition, % at 8.5 µM; shares compounds with NR2F2 inh;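 active = mean inhibition over three repeats above a set limit taken from the earlier primary screen, cut at about 38% in these data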;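 also: 100% = cells given the luciferase reporter alone without the COUP-TF2 vector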
# Active calls of the source: *; · = not tested or not shown. This is a sample that favours compounds with a hit; in the whole collection about 0.84% have one here.
SMILES,NCOA2 inhibitor,LRH-1 inv ag,NR2F2 inh,NCOA3 inh,SRC1 inh,VP16 Luc counter,NR2F2 inh conf
O=C(Nc1ccc(Cl)cc1)c1csc(COCCO)n1,-5,-54,4,-61,-34,·,·
CCOC(=O)C1=NOC(C(=O)NC2CCCC2)(C(=O)c2ccc(OC)cc2)C1 (centres undefined),-16,·,-17,·,·,·,·
Cc1ccc2oc(-c3cccc(NC(=S)NC(=O)/C=C/c4ccco4)c3)nc2c1,-7,17,47*,4,-22,-31,-13
COC(=O)c1ccc2nc(NC(=O)CSCC(=O)OCC(=O)c3ccccc3)sc2c1,-49,-45,-13,-15,-35,·,·
Cc1nc2ccccc2c2oc(C(=O)N3CCN(C4CCCCC4)CC3)cc12,-1,-41,42*,2,-7,-7,11
CC(C)(C)c1ccc(Oc2ccc(NC(=O)C3CC=CCC3C(=O)O)cc2)cc1 (centres undefined),78*,50,91*,19,4,15*,-1
COc1cccc(S(=O)(=O)NCc2ccc(C(=O)Nc3ccc(Cl)c(Cl)c3)cc2)c1,-7,13,64*,-11,9,-9,23
CN(C)c1ccc(/C=C/c2cc[n+](C)cc2)cc1,0,6,41*,31,18,-15,15
Cc1cn(C2CC(O)C(O)C(CO)O2)c(=O)[nH]c1=O (centres undefined),-14,-5,4,-17,4,·,·
C(=C\c1ccccc1)/CSc1nnc(COc2ccccc2)n1Cc1ccco1,-2,·,8,·,·,·,·
CN1Cc2sc(NC(=S)NC(=O)c3ccccc3)c(C#N)c2CC1(C)C,43,·,40*,·,·,7,69*
O=C(O)CNS(=O)(=O)c1ccc(Br)s1,-9,-7,3,11,1,·,·
C=C(C)CSc1nnc(-c2cc(-c3ccc(OC)cc3)n[nH]2)n1N,-31,·,-27,·,·,·,·
CCC(CO)[n+]1c(C)cc(/C=C2\Sc3ccccc3N2Cc2ccccc2)cc1C (centres undefined),-22,12,85*,3,8,22*,87*
COc1ccc(NC(=O)C2(C)Cc3c(-c4ccccc4)ccnc3O2)cn1 (centres undefined),-29,-26,10,8,-7,·,·
Cc1nc2ccc(C(=O)N3CCN(C(=O)OCc4ccccc4)CC3)cc2n1C1CCCC1,14,·,13,·,·,·,·
FC(F)(F)c1nc(N2CCCC2)ncc1-c1nnnn1-c1ccc(Cl)cc1,21,12,38*,18,5,4,33
c1ccc(-c2nc(N3CCCCCC3)c3ccccc3n2)nc1,18,94*,38*,25,-4,0,37
O=C(NC1CCCC1)C(c1ccccc1)n1c(CSCCOc2ccccc2)nc2ccccc21 (centres undefined),77*,20,59*,·,·,46*,50*
CC(C)(C)C(=O)Nc1ccc(-c2cc3cc(Cl)ccc3o2)cc1,45,18,53*,44,18,-154,-22
Cc1sc2ncnc(NC3CCN(Cc4ccccc4)CC3)c2c1C,35,37,56*,30,27,5,52*
CN1[C@H](Cc2ccccc2)COc2cc(N3CCCC3)ccc2S1(=O)=O,0,·,55*,·,·,4,9
COc1cc2c(cc1NC(=O)CSc1nnc(-c3cccc(Cl)c3)n1-c1ccccc1)oc1ccccc12,5,·,-16,·,·,·,·
CCCC[C@H]1C2CC(OC(=O)Nc3cccc(F)c3)C(C2)[C@H]2CCCCN21 (some centres undefined),2,·,15,·,·,·,·
Nc1ccc(OC(=O)Nc2ccc(O)cc2)cc1,77*,10,44*,15,-4,36*,24
COc1ccccc1CNc1nc(NCC2CC2)nc2ccsc12,16,2,47*,4,-3,-8,13
O=C1NC(Cc2ccc(O)cc2)c2nc3ccc(Cl)cc3c(=O)n2-c2cc3ccccc3cc21 (centres undefined),5,12,41*,9,-33,0,3

# Screens deposited in PubChem BioAssay by The Scripps Research Institute Molecular Screening Center.
